Assay outcomes: PubChem, Broad Institute
PGC1a acetyl inh = inhibitors of PGC1a acetylation signal, primary screen, cell-based, U2OS, AlphaScreen, inhibitor mode | 350,000 tested, 0.17% active | inhibition, % at 15.6 µM | AlphaScreen anti-acetyl-lysine; with virally co-expressed GCN5 acetyltransferase | AID 651687, 2012;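 active means every replicate shows inhibition of at least 40%; inconclusive means mean inhibition at least 40% but some replicate below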
EBV LMP1 NFkB = EBV LMP1-driven NF-kappaB luciferase reporter inhibitors, primary screen, cell-based, luminescence, single point; LMP1-induced NF-kappaB luciferase reporter cells; inhibition, % at 12.5 µM; 350,000 tested, 0.69% active; in the data active means inhibition above about 41%; inconclusive means no clear call, values can overlap the other calls
LGR2 inh = inhibitors of bursicon-induced LGR2 CRE-luciferase signal, primary screen, cell-based, HEK293, CRE-luciferase reporter, bursicon stimulation | Drosophila bursicon receptor LGR2 (rickets) | AID 720647, 2013 | inhibition, % at 9.99 µM | bursicon-stimulated, 4 h | 380,000 tested, 0.35% active;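 active means drop in luminescence signal, shown as inhibition above about 50% in the replicate tests, limit read from the data, passing the limit was not always enough; inconclusive means probably only some replicates passing the limit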;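 further: agonist challenge used bursicon conditioned medium at about half maximal strength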
TRPM1 prom inh = inhibitors of MITF-dependent TRPM1 promoter reporter, primary screen, cell-based, SK-MEL-5, single point, luciferase; inhibition, % at 12.5 µM; SK-MEL-5 TRPM1 promoter luciferase, 24 h; 330,000 tested, 0.83% active; AID 488899, 2010;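 active means mean inhibition across replicates of 60% or more, whatever share of single replicates reaches that level; inconclusive means some that reach 60%, reason not given; inactive means mean inhibition across replicates below 60%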
EWS-Fli inh = EWS/Fli-driven NR0B1 reporter inhibitors, primary screen, A673 cells, NR0B1 luciferase, luminescence, MLPCN library. viability-normalised. inhibition, % at 12.6 µM. 350,000 tested, 0.67% active;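 active means mean inhibition of at least 50% after viability correction, with every replicate also passing that limit; inconclusive means mean reaches 50% but only one of two replicates passes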;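 further: firefly luciferase signal divided by Alamar Blue viability fluorescence both relative to DMSO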
PAX8 inh HTS = inhibitors of PAX8-driven TPO luciferase reporter, primary screen, RMG-I cells, single concentration; SteadyGlo, 24 h; inhibition, % at 12.6 µM; 360,000 tested, 1.2% active;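 active means mean replicate inhibition at least 60% with every replicate also reaching 60%; inconclusive means only one of the two criteria is met; inactive means mean below 60% and not all replicates reaching 60%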;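 further: luciferase light reporting Pax8 driven TPO promoter activity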
Large screens that a line does not name were inactive; ! = repeats disagree. Sampled rows, rich in hits. Any-hit rate of the full collection: about 2.2%.

CCn1c2ccccc2c(=O)c2ccccc21	none (no result: PGC1a acetyl inh)
O=C(C[C@H]1CC[C@H]2[C@@H](COC[C@@H](O)CN2S(=O)(=O)c2ccccc2Cl)O1)N1CCC(Cc2ccccc2)CC1	PAX8 inh HTS 80.2 (no result: EBV LMP1 NFkB, TRPM1 prom inh)
Cc1cc(Br)ccc1NC(=O)CNC(=O)Cn1ncc(Cl)c(Cl)c1=O	EBV LMP1 NFkB 83, LGR2 inh 74, TRPM1 prom inh 94 (no result: PGC1a acetyl inh)
C[C@H](CO)N1C[C@H](C)[C@@H](CN(C)Cc2ccc(C(F)(F)F)cc2)OCCCC[C@H](C)Oc2ccc(NC(=O)Nc3ccc(C(F)(F)F)cc3)cc2C1=O	none (no result: EBV LMP1 NFkB, TRPM1 prom inh)
C[C@H](CO)N1C[C@H](C)[C@@H](CN(C)Cc2ccc3c(c2)OCO3)Oc2c(NC(=O)Nc3ccc(C(F)(F)F)cc3)cccc2C1=O	LGR2 inh 59.9 (no result: EBV LMP1 NFkB, TRPM1 prom inh, PAX8 inh HTS)
CC12CCC(=O)N1C(C(=O)OCC(=O)Nc1cccc(S(=O)(=O)N3CCCCCC3)c1)CS2 (centres undefined)	PAX8 inh HTS 84 (no result: PGC1a acetyl inh)
CC1=CC2C(C(O)CC3(C)C2CC(C)C32OCOC23COCO3)C2(C)C/C(=C\O)C(=O)C=C12 (centres undefined)	LGR2 inh 80, TRPM1 prom inh 80 (no result: PGC1a acetyl inh, PAX8 inh HTS)
O=C(N[C@@H]1C=C[C@H](CC(=O)N2CCOCC2)O[C@H]1CO)c1ccc2c(c1)OCO2	none (no result: EBV LMP1 NFkB, TRPM1 prom inh)
S=C1Cc2ccccc2N1	TRPM1 prom inh 91, EWS-Fli inh 66, PAX8 inh HTS 106
Cc1ccccc1S(=O)(=O)N1C[C@H](O)COC[C@H]2O[C@H](CC(=O)N3CCC(Cc4ccccc4)CC3)CC[C@@H]21	none (no result: EBV LMP1 NFkB, TRPM1 prom inh)
Cc1cc(C(=O)CN2C(=O)NC(C)(c3ccccc3)C2=O)c(C)n1CC1CCCO1 (centres undefined)	none (no result: PGC1a acetyl inh, LGR2 inh, EWS-Fli inh, PAX8 inh HTS)
N#CC(C#N)=C(Nc1ccc(F)cc1)SCc1cccc(Br)c1	EBV LMP1 NFkB inconclusive, TRPM1 prom inh 62.7, PAX8 inh HTS 84.9
COc1cc(OC)cc(-c2cc3ccccc3c(=O)o2)c1	none
COc1cc(N2C(=O)C=CC2=O)c(OC)cc1Cl	PAX8 inh HTS 109.6
COc1ccc(-c2ccc3c(c2)[C@@H]2[C@@H](CCN2C(=O)NC2CCCCC2)[C@@H](CO)N3C)cc1	PAX8 inh HTS 85 (no result: EBV LMP1 NFkB, TRPM1 prom inh)
Cc1nc2c(-c3ccc(Cl)cc3)c(C)[nH]n2c(=O)c1Cc1ccccc1	EBV LMP1 NFkB 43.4, PAX8 inh HTS 61.6
Cc1ccc(-n2nc3c(N4CCC(C(=O)NCCc5ccccc5C)CC4)nnc(C)c3c2C)cc1	TRPM1 prom inh 94 (no result: LGR2 inh, EWS-Fli inh, PAX8 inh HTS)
C[C@H](O)C#Cc1cnc2c(c1)C(=O)N([C@@H](C)CO)C[C@H](C)[C@H](CN(C)C(=O)c1ccncc1)O2	none (no result: EBV LMP1 NFkB, TRPM1 prom inh, PAX8 inh HTS)
Cc1cc(C)c2c(N)c3cccc(C)c3nc2n1	TRPM1 prom inh 65.5 (no result: PGC1a acetyl inh, LGR2 inh)
O=C1CCC(C(=O)OCC(=O)c2ccccc2)N1 (centres undefined)	none (no result: PGC1a acetyl inh)
O=C(CN1C(=O)CCC1=O)c1ccc(-c2ccccc2)cc1	none (no result: PGC1a acetyl inh)
COc1ccc(NC(=O)N2CCCCN3[C@@H](CO)[C@H](c4ccc(C#Cc5ccccc5)cc4)[C@@H]3C2)cc1	PAX8 inh HTS 70 (no result: EBV LMP1 NFkB, LGR2 inh, TRPM1 prom inh)
O=C(NCCN1CCCCC1)[C@@H]1[C@@H](CO)[C@@H]2Cn3c(cccc3=O)[C@@H]2N1C(=O)C1CC1	none (no result: PGC1a acetyl inh, EBV LMP1 NFkB, TRPM1 prom inh, PAX8 inh HTS)
O=C(C[C@H]1CC[C@@H]2[C@H](COC[C@H](O)CN2S(=O)(=O)c2cccc(F)c2)O1)Nc1ccc(-c2ccccc2)cc1	PAX8 inh HTS 116 (no result: EBV LMP1 NFkB, TRPM1 prom inh)
COc1ccccc1/C=C/C(=O)/C=C/c1ccccc1O	TRPM1 prom inh 66.0
COc1cccc(-c2ccc3c(c2)[C@@H]2[C@@H](CCN2C(=O)NC2CCCC2)[C@H](CO)N3C)c1	PAX8 inh HTS inconclusive (no result: EBV LMP1 NFkB, TRPM1 prom inh)
Cc1c(CN(C)C)c2c(n1C)C(=O)c1ccc(Br)cc1-2	none (no result: LGR2 inh, EWS-Fli inh, PAX8 inh HTS)
CCOC(=O)[C@]12CCCC=C1N(Cc1cccc3ccccc13)C(=O)[C@H](CC(=O)N1CCN(C(=O)c3ccco3)CC1)C2	PAX8 inh HTS 85 (no result: PGC1a acetyl inh, EBV LMP1 NFkB, TRPM1 prom inh)
Cc1[nH]c2c(ccc3cccnc32)c1C	none
CCN1CCN(c2ccc(S(=O)(=O)N3CCCCC3)cc2NC(=O)/C=C/c2ccc(F)cc2)CC1	none (no result: PGC1a acetyl inh)
CCOC(=O)c1c(CN2CCNCC2)nc2ccc(Cl)cc2c1-c1ccccc1	TRPM1 prom inh 90 (no result: PGC1a acetyl inh)
COc1ccc(NC(=O)N(C)C[C@H]2OCCCC[C@@H](C)Oc3ccc(NC(=O)c4ccncc4)cc3C(=O)N([C@@H](C)CO)C[C@@H]2C)cc1	none (no result: EBV LMP1 NFkB, TRPM1 prom inh)
CCOC(=O)c1c(NC(=S)N2CCCCC2)sc2c1CCN(C(=O)OCC)C2	none (no result: EBV LMP1 NFkB, LGR2 inh, TRPM1 prom inh)
C[C@H](CO)N1C[C@H](C)[C@@H](CN(C)C(=O)CN(C)C)Oc2cc(C#C[C@@H](C)O)ccc2S1(=O)=O	none (no result: EBV LMP1 NFkB, TRPM1 prom inh, PAX8 inh HTS)
Cc1noc(C)c1S(=O)(=O)Nc1ccc2c(c1)C(=O)N([C@@H](C)CO)C[C@@H](C)[C@H](CN(C)Cc1ccc(Cl)c(Cl)c1)OCCCC[C@@H](C)O2	PAX8 inh HTS 69 (no result: EBV LMP1 NFkB, TRPM1 prom inh)
CCC1=NN2C(=N)/C(=C/c3cc(C)n(Cc4ccccc4)c3C)C(=O)N=C2S1	none (no result: PGC1a acetyl inh)
Cc1ccccc1-c1ccc([C@@H]2[C@H](CO)N3CCCCN(C(=O)CN4CCOCC4)C[C@@H]23)cc1	none (no result: EBV LMP1 NFkB, TRPM1 prom inh)
C[C@@H]1CCCCO[C@@H](CN(C)Cc2ccc(Cl)c(Cl)c2)[C@H](C)CN([C@H](C)CO)C(=O)c2cc(NC(=O)NC3CCCCC3)ccc2O1	PAX8 inh HTS 65 (no result: PGC1a acetyl inh, EBV LMP1 NFkB, TRPM1 prom inh)
O=C1/C(=N\S(=O)(=O)c2cccs2)C([n+]2ccc(CCCc3ccccc3)cc2)=C([O-])c2ccccc21	none (no result: EBV LMP1 NFkB, LGR2 inh, TRPM1 prom inh)
COc1ccc(-c2nc(-c3ccncc3)no2)cc1	none
CSCCC(NS(=O)(=O)c1ccc2c(c1)OCCO2)C(=O)N(C)Cc1ccc(C)cc1 (centres undefined)	none
C[C@H](O)C#Cc1ccc2c(c1)O[C@@H](CN(C)Cc1ccccc1)[C@H](C)CN([C@@H](C)CO)S2(=O)=O	none (no result: EBV LMP1 NFkB, TRPM1 prom inh, PAX8 inh HTS)
CCOc1ccc2nc(C)cc(Nc3cccc([N+](=O)[O-])c3)c2c1	TRPM1 prom inh 84, EWS-Fli inh 72 (no result: PGC1a acetyl inh, LGR2 inh)
